In the supplement of paper PMC6411743:
± gives the standard deviation of the averaged measurements. About 5,400 targets were measured; listed, in parts, are those with the largest changes and a random draw of the rest.

Compound: Nc1nc2c(ncn2[C@@H]2O[C@H](COP(=O)(O)OP(=O)(O)OP(=O)(O)O)[C@@H](O)[C@H]2O)c(=O)[nH]1 [guanosine triphosphate]
Assay: NP40-soluble protein abundance relative to vehicle (solubility fold change) (ratio); higher = more soluble protein in presence of GTP
Method in brief: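 Data come from three independent experiments in which Dounce-homogenised Jurkat crude lysate was treated at eight concentrations from 0.1 to 10 mM. Treatment ran 10 min at room temperature and then 3 min at 37 °C, after which 0.8% NP40 and benzonase were added for 60 min at 4 °C before ultracentrifugation. The supernatant underwent TMT labelling and LC-MS/MS, and vsn-normalised intensities were expressed as fold change against the detergent-processed vehicle in each replicate.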

Chain of UniProt A5PLN9 (A5PLN9 whole entry): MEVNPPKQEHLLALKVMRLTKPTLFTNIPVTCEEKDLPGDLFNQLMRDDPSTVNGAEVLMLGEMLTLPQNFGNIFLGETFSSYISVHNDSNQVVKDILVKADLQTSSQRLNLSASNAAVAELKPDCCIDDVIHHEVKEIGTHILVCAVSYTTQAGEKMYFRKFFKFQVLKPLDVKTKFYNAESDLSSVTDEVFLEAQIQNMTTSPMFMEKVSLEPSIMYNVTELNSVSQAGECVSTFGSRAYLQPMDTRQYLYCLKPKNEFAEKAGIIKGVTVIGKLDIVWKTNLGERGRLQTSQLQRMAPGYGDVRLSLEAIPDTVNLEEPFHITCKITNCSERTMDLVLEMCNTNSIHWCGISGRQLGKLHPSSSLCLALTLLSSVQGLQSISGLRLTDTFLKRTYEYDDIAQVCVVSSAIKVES
Chain of UniProt Q9UM22 (Q9UM22 whole entry, one chain of several): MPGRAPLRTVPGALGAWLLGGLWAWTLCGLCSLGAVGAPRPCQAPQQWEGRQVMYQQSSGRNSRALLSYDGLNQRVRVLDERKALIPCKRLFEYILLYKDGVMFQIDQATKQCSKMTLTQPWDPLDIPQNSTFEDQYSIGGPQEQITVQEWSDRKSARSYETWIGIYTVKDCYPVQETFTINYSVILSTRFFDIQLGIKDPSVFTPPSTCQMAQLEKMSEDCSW
Chain of UniProt Q99996 (Q99996 whole entry, one chain of several): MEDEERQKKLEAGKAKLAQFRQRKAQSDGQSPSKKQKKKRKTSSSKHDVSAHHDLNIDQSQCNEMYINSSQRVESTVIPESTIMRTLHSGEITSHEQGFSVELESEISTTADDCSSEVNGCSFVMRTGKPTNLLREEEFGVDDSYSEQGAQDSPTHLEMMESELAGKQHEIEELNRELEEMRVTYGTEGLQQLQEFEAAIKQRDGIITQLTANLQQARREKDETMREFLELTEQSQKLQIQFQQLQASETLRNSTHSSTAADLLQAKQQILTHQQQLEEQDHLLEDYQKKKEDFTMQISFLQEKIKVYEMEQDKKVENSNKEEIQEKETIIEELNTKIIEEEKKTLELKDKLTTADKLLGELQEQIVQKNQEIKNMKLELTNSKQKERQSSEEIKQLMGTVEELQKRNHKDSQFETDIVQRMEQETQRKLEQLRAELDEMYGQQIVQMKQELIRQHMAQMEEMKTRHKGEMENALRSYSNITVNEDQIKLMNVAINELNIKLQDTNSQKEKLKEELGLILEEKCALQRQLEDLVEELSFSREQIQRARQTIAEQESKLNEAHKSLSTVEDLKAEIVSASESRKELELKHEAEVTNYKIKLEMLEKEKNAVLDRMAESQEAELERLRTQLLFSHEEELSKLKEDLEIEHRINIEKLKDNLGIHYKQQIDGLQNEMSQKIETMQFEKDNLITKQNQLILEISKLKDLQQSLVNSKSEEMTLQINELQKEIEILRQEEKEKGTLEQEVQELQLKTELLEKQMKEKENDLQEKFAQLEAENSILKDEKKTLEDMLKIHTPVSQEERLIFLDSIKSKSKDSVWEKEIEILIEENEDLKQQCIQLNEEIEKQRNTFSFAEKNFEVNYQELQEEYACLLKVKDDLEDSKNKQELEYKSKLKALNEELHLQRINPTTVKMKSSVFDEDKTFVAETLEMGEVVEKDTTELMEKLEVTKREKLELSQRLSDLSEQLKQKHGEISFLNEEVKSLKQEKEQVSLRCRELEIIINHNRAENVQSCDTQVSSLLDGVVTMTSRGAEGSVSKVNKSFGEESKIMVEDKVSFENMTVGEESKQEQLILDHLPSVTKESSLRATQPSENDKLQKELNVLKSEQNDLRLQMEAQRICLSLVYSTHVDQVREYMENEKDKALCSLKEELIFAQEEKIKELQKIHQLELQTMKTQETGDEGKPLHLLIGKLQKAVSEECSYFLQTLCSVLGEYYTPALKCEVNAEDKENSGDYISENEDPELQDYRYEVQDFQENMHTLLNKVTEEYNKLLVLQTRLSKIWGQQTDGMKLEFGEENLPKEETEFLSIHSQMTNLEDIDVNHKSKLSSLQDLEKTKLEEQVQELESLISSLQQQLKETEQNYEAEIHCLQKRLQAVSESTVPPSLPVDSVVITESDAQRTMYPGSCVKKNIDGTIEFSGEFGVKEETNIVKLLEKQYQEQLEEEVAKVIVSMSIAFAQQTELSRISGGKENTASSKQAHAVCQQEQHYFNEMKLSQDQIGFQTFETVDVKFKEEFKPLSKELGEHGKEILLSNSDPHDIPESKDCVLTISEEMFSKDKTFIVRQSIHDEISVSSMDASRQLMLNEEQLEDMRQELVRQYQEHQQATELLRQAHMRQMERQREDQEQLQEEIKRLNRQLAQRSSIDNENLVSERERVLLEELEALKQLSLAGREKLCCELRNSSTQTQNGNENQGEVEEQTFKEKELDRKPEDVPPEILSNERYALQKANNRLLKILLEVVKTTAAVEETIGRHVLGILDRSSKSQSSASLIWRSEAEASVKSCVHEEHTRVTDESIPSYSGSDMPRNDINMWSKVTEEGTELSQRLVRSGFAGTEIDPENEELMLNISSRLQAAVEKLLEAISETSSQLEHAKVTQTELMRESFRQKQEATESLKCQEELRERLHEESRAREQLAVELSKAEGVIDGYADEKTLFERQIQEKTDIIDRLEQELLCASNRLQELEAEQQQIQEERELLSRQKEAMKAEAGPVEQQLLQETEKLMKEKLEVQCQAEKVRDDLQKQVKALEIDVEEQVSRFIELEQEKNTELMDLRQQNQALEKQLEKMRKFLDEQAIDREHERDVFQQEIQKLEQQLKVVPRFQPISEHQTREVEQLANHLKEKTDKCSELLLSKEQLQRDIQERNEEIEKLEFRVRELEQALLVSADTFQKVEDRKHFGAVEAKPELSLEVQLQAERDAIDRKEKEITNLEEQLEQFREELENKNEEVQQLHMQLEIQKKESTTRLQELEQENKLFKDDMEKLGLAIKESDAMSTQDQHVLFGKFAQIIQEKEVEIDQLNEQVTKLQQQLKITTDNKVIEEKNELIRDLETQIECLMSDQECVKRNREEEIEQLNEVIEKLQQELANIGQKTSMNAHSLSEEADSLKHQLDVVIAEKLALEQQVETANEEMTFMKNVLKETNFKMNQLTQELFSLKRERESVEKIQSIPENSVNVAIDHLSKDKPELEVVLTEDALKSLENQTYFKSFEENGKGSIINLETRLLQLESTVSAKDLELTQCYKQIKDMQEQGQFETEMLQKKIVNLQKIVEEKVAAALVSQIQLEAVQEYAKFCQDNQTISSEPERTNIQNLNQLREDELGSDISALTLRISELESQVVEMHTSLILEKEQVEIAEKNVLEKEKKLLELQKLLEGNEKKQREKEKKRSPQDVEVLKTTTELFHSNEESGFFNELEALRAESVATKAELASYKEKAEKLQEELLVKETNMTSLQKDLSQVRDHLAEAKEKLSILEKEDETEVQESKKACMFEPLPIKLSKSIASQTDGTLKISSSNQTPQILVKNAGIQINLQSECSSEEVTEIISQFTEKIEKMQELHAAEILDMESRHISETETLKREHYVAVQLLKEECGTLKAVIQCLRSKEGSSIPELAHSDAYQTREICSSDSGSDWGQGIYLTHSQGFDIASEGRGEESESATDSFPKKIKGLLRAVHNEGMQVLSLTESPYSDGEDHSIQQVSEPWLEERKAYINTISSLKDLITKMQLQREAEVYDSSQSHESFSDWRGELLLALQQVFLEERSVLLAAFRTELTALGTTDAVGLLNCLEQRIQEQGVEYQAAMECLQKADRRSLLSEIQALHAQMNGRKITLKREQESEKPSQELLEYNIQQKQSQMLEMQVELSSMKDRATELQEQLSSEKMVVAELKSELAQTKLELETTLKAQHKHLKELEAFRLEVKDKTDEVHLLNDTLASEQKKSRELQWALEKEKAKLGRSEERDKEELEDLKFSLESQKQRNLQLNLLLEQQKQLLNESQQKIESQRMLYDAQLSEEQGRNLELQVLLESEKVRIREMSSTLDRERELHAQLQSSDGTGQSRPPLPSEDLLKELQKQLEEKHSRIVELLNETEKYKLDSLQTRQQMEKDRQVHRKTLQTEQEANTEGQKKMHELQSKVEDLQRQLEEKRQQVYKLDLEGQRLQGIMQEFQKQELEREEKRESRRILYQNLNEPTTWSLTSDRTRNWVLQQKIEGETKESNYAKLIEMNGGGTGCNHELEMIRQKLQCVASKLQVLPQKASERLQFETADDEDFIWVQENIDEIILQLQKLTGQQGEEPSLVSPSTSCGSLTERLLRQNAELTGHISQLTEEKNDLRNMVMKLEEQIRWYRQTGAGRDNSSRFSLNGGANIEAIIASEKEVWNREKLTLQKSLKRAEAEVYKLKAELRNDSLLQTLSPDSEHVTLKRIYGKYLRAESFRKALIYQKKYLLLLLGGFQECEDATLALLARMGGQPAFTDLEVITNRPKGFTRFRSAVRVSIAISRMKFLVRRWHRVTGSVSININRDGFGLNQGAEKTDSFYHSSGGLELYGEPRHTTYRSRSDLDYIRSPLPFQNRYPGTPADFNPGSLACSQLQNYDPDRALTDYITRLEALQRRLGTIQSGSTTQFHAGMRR
Chain of UniProt P49585 (P49585 whole entry, one chain of several): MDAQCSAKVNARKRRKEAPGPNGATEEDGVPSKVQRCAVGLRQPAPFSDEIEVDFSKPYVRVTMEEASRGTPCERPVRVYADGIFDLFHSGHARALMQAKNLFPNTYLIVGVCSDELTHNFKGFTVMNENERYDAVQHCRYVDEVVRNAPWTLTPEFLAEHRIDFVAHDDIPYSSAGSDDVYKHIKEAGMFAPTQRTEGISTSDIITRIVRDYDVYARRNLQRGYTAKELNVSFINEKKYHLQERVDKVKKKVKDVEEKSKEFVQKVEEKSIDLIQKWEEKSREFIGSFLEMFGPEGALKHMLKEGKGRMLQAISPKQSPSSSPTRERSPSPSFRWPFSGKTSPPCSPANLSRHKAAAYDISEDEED
Chain of UniProt P02792 (P02792 whole entry, one chain of several): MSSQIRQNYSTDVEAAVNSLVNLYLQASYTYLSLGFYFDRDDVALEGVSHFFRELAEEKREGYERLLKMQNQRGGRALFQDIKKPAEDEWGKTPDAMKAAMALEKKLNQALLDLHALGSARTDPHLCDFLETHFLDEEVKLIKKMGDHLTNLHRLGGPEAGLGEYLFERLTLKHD

Target	NP40-soluble protein abundance (concentration: 0.1mM)	NP40-soluble protein abundance (concentration: 0.5mM)	NP40-soluble protein abundance (concentration: 1mM)	NP40-soluble protein abundance (concentration: 2mM)	NP40-soluble protein abundance (concentration: 4mM)	NP40-soluble protein abundance (concentration: 6mM)	NP40-soluble protein abundance (concentration: 8mM)	NP40-soluble protein abundance (concentration: 10mM)
UniProt A5PLN9|A5PLN9-2|A5PLN9-4|A5PLN9-5	1.02 ± 0.078	1.04 ± 0.052	0.99 ± 0.041	0.954 ± 0.05	0.969 ± 0.073	0.951 ± 0.041	0.965 ± 0.014	0.904 ± 0.014
A0A0B4J1R7|Q96B45 (UniProt Q96B45)	0.918 ± 0.15	0.977 ± 0.18	1.02 ± 0.17	1.09 ± 0.11	1.09 ± 0.24	1 ± 0.19	1.02 ± 0.12	1.06 ± 0.18
MYO1G (UniProt B0I1T2)	1.12 ± 0.027	1.47 ± 0.26	1.95 ± 0.34	2.5 ± 0.51	2.75 ± 0.45	2.67 ± 0.49	2.58 ± 0.3	2.35 ± 0.31
E9PPH5|Q9BTT0|Q9BTT0-3 (UniProt Q9BTT0)	0.838 ± 0.058	0.874 ± 0.062	0.978 ± 0.05	0.94 ± 0.045	0.937 ± 0.056	0.946 ± 0.037	0.958 ± 0.038	1.08 ± 0.079
A0A0U1RR32|A0A0U1RRH7|P04908|P0C0S8|P20671|Q6FI13|Q7L7L0|Q93077|Q96KK5|Q99878 (UniProt Q99878+Q7L7L0+Q6FI13+Q93077+P20671+P0C0S8+Q96KK5+P04908)	1.01 ± 0.11	0.7204 ± 0.0051	1.26 ± 0.37	1.24 ± 0.024	1.76 ± 0.48	1.92 ± 0.49	1.4 ± 0.53	2.39 ± 1.2
A0A0C4DFX4|Q6ZRS2|Q6ZRS2-2|Q6ZRS2-3 (UniProt Q6ZRS2)	1.12 ± 0.075	1.11 ± 0.013	1.3 ± 0.042	1.44 ± 0.17	1.6 ± 0.21	1.62 ± 0.17	1.86 ± 0.33	1.83 ± 0.29
A0A087WWH3|Q9NZM4|Q9NZM4-2 (UniProt Q9NZM4)	1.06 ± 0.018	0.989 ± 0.1	1.16 ± 0.19	1.22 ± 0.1	1.22 ± 0.15	1.13 ± 0.33	1.2 ± 0.44	1.33 ± 0.38
E9PDF6|O43795|O43795-2 (UniProt O43795)	1.44 ± 0.25	2.35 ± 0.38	2.32 ± 0.37	2.41 ± 0.43	2.4 ± 0.41	2.37 ± 0.38	2.33 ± 0.3	2.21 ± 0.26
A0A087WZV8|A0A0G2JN66 (UniProt P01850)	1.02 ± 0.032	1.04 ± 0.034	1.002 ± 0.0081	1.01 ± 0.042	1.01 ± 0.036	0.98 ± 0.023	0.977 ± 0.04	0.976 ± 0.046
E7EW84|Q8TAG9 (UniProt Q8TAG9)	0.9794 ± 0.0039	0.996 ± 0.039	0.959 ± 0.064	1.08 ± 0.082	1.01 ± 0.12	0.897 ± 0.022	0.882 ± 0.025	0.966 ± 0.18
C9J050|C9JEJ2|P49585 (UniProt P49585)	1.01 ± 0.094	0.986 ± 0.078	0.953 ± 0.074	0.945 ± 0.077	0.992 ± 0.073	0.942 ± 0.058	0.942 ± 0.079	0.936 ± 0.054
D6RIH7|Q9UM22 (UniProt Q9UM22)	0.918 ± 0.11	0.931 ± 0.14	0.91 ± 0.12	0.896 ± 0.13	0.902 ± 0.12	0.908 ± 0.13	0.88 ± 0.085	0.889 ± 0.11
A0A087X1B9|P02792 (UniProt P02792)	1.09 ± 0.16	1.03 ± 0.21	1.44 ± 0.11	1.55 ± 0.054	1.64 ± 0.14	1.465 ± 0.0048	1.43 ± 0.17	1.68 ± 0.12
A0A0A0MRF6|Q99996|Q99996-2|Q99996-3|Q99996-5|Q99996-6 (UniProt Q99996)	1.03 ± 0.014	1.05 ± 0.017	1.08 ± 0.049	1.1 ± 0.056	1.15 ± 0.09	1.14 ± 0.095	1.18 ± 0.14	1.12 ± 0.13
C9J5X1|P08069 (UniProt P08069)	1.04 ± 0.13	1.04 ± 0.13	1.15 ± 0.11	0.987 ± 0.07	1 ± 0.086	1.05 ± 0.1	1.07 ± 0.14	1.04 ± 0.2
B4DTS2|Q9BZL6 (UniProt Q9BZL6)	1.02 ± 0.021	1.04 ± 0.034	0.992 ± 0.053	1.02 ± 0.055	1 ± 0.059	0.97 ± 0.031	0.946 ± 0.045	0.946 ± 0.033
F8W0Q9|Q8NEY8-2|Q8NEY8-8|Q8NEY8-9|Q8NEY8-3|Q8NEY8 (UniProt Q8NEY8)	1.01 ± 0.022	1.08 ± 0.019	1.19 ± 0.058	1.28 ± 0.096	1.41 ± 0.18	1.45 ± 0.2	1.63 ± 0.22	1.77 ± 0.42
